Among all 16,000 compounds or so, about 5,700 (36%) were called active. Not shown: some 24% with an inconclusive outcome. The list shows a part of the results. Unmarked numbers belong to inactive results. Calls follow the shape of the dose curve; as a rule, active = well fitted curve in the direction sought with a large enough effect; inconclusive = small, poorly fitted or top-dose-only effect, or effect the other way; inactive = no such curve, though single readings can be large or run the other way.
target: Cytochrome P450 1A2 (Homo sapiens) (UniProt P05177); experiment: Cytochrome panel assay with activity outcomes; conditions: recombinant CYP, pro-luciferin dealkylation, luminescence, p450-cyp1a2; series mostly up to 57.1 µM
% is scaled to controls: 0 for no effect and ±100 for the full control effect.

Sequence of Cytochrome P450 1A2 (Homo sapiens) (P05177 whole entry, looked up): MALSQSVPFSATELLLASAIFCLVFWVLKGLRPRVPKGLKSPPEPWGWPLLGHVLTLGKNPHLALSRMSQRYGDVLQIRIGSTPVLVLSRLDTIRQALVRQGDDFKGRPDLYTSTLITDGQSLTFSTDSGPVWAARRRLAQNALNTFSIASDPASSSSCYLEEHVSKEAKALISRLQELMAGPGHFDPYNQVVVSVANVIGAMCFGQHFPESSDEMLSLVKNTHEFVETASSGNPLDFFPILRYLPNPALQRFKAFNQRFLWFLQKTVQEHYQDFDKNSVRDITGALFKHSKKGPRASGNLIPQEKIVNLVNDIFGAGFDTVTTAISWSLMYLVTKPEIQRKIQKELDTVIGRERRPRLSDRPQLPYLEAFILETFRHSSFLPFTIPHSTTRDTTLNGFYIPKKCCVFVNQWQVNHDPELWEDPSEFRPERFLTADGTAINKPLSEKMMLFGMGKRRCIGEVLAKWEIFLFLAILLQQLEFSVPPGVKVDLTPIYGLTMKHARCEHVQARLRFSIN

SMILES	AC50	activity, negative = inhibition
Cc1ccc(S(=O)(=O)N[C@H](CO)C(=O)O)cc1		-12% [at 11.4 µM]
CC1(C)CC(NC(=O)c2ccc3c(c2)OCO3)CC(C)(C)N1	inactive	
CCn1c(SCC(=O)NC2CCCCC2)nnc1-c1cc2cccc(OC)c2o1	8.91 µM (active)	
CCn1cc(C(=O)NCC(=O)OC)c2cc(OC)c(OC)cc2c1=O	inactive	
NS(=O)(=O)c1ccc(CCNC(=O)C2CCCN2C(=O)OCc2ccccc2)cc1 (configuration not stated)	inactive	
O=C(Nc1cccc2cccnc12)[C@@H]1[C@@H](C(=O)O)[C@H]2CC[C@@H]1O2		-11% [at 11.4 µM]
CN(C)c1ncc2nc(-c3ccccc3)c(=O)n(CCc3ccccc3)c2n1	20 µM (active)	
O=C(NC1CCCc2ccccc21)c1ccc(=O)[nH]c1 (configuration not stated)	inactive	
CCCNC1CCS(=O)(=O)C1 (configuration not stated)	inactive	
O=c1[nH]cc(CS(=O)(=O)Cc2c[nH]c(=O)[nH]c2=O)c(=O)[nH]1		-24.4% [at 11.4 µM]
CCN1C(=O)[C@H]2[C@H]3[C@H](O)[C@H](O)C/C(=N/O[C@@H]4O[C@H](COC(C)=O)[C@@H](OC(C)=O)[C@H](OC(C)=O)[C@H]4OC(C)=O)[C@@H]3CC[C@@H]2C1=O		-2.53% [at 11.4 µM]
CCCCCCCCCCCCCCCC(=O)NC[C@@H](COP(=O)([O-])OCC[N+](C)(C)C)OCC	inactive	
Cn1c(=O)n(C)c2cc(S(=O)(=O)O)ccc21	inactive	
CCCCN(C)Cc1c(C)[nH]c2ccc(Cl)cc2c1=O	5.01 µM (active)	
COc1ccc(COC(=O)N/N=C2/C[C@@H](O)[C@@H](O)[C@@H]3[C@@H]4C(=O)N([C@@H](C)c5ccccc5)C(=O)[C@H]4CC[C@@H]23)cc1		-1.59% [at 11.4 µM]
CN(C)c1ncc2nc(CCc3ccccc3)c(=O)n(-c3ccccc3)c2n1	0.794 µM (active)	
CCCCOc1cc(C(=O)NCCN(CC)CC)c2ccccc2n1	5.01 µM (active)	
Fc1ccc(C2=Nn3c(Cc4ccccc4F)nnc3SC2)cc1	0.355 µM (active)	
COC(=O)C(NC(=O)c1ccc(F)cc1)(Nc1ncc(S(=O)(=O)c2ccc([N+](=O)[O-])cc2)s1)C(F)(F)F (configuration not stated)	inactive	

SMILES	AC50	activity, negative = inhibition
Cc1cc(C)nc(SCc2nnc(SCC(N)=O)n2Cc2ccco2)n1	inactive	
c1ccc(CNc2ncncc2-c2cccnc2)cc1	2.51 µM (active)	
C[C@@](N)(/C=C\c1ccccc1)C(=O)O		-17.1% [at 11.4 µM]
COc1ccccc1N1CCN(CCN(C(=O)C2CCCCC2)c2ccccn2)CC1	inactive	
O=C(CSc1nnc2c3ccccc3c3ccccc3c2n1)Nc1ccccc1	1.12 µM (active)	
CN(C)CCNC(=O)c1cc(Br)ccc1Cl	11.2 µM (active)	
Cc1ccccc1NS(=O)(=O)c1ccc2[nH]cc(C(=O)N(C)Cc3ccco3)c(=O)c2c1	15.8 µM (active)	
Cc1cnc(CNc2ncncc2-c2cccc(C#N)c2)cn1	12.6 µM (active)	
O=S(=O)(c1ccccc1)N1CCC2(CC1)CN(Cc1ccccc1)C2	inactive	
C[C@@H]1c2cccc(O)c2C(O)=C2C(=O)[C@@]3(O)C(O)=C(C(N)=O)C(=O)[C@@H](N(C)C)[C@@H]3[C@@H](O)[C@@H]21	inactive	
CCOC(=O)c1c2c(n3ccccc13)C(=O)c1ccccc1C2=O	0.1 µM (active)	
CC(=O)OC[C@@H]1O[C@@H](O/N=C2/C[C@@H](O)[C@@H](O)[C@@H]3[C@@H]4C(=O)N(C[C@@H]5CCCO5)C(=O)[C@H]4CC[C@@H]23)[C@H](OC(C)=O)[C@H](OC(C)=O)[C@@H]1OC(C)=O		5.86% [at 11.4 µM]
COC(=O)C/C=C\[C@@H](C)[C@@H](/C=N\O[C@@H](C)CN1CCCCc2nc(C)c(C)cc21)NS(=O)(=O)c1ccc(C)cc1		-4.63% [at 11.4 µM]
Fc1ccc(SCCc2ccncc2)cc1	0.562 µM (active)	
CC(C)(C)NC[C@H](O)c1cc(O)cc(O)c1	inactive	
C#CCOC(=O)NC(/C=C/CCCC)c1ccccc1 (configuration not stated)	15.8 µM (active)	
CN1Cc2c(C(=O)OC(C)(C)C)ncn2-c2ccsc2C1=O	15.8 µM (active)	
CC[C@H]1C(=O)OC[C@H]1Cc1cncn1C	inactive	
O=C1c2ccccc2C(=O)N1C[C@]1(C(=O)O)NCCS1(=O)=O		-5.5% [at 2.29 µM]

SMILES	AC50	activity, negative = inhibition
O=c1c2ccccc2nc(-c2ccc(Br)cc2)n1Cc1ccccc1	10 µM (active)	
COc1cccc(Cn2c(=O)c(-c3cccs3)nc3cnc(OC)nc32)c1	3.16 µM (active)	
Cc1cnn(-c2cc(N/N=C/c3ccccc3)ncn2)c1	2 µM (active)	
COc1ccc(CO/N=C/c2c(C)[nH]c(=O)[nH]c2=O)cc1	22.4 µM (active)	
O=C(O)c1nnsc1-c1csnn1		-3.7% [at 11.4 µM]
CC(C)C(=O)Nc1ccc(C(=O)NNC(=O)C(c2ccccc2)c2ccccc2)cc1	inactive	
O=C(Nc1ccccc1N1CCN(C(=O)c2ccc(Cl)cc2)CC1)c1cc(Br)ccc1Cl	inactive	
Cn1c(=O)c2[nH]c(CS(=O)(=O)Cc3nc4c([nH]3)c(=O)n(C)c(=O)n4C)nc2n(C)c1=O		-21.1% [at 2.29 µM]
O=c1c(-c2ccc(F)cc2)nc2cnc(N3CCNCC3)nc2n1-c1ccccc1	10 µM (active)	
COc1cccc(Nc2ncc3nc(-c4ccccc4)c(=O)n(C)c3n2)c1	3.16 µM (active)	
Nc1ncnc2nc(N3CCN(CCO)CC3)[nH]c12		-1.17% [at 2.29 µM]
COc1ccc2c3c([nH]c2c1)[C@@H]1C[C@@H]2[C@@H](C[C@H](O)[C@H](OC)[C@H]2C(=O)O)CN1CC3		-3.07% [at 25.6 µM]
COc1cccc(-c2cncnc2NCCc2cnc[nH]2)c1	0.398 µM (active)	
COc1ccc(Nc2ncc3c(n2)CC(c2ccc(C)cc2)CC3=O)cc1 (configuration not stated)	14.1 µM (active)	
O=C(Nc1ccc2c(c1)OCCO2)c1cccc2nc3ccccc3nc12	2 µM (active)	
CCC[C@@H]1O[C@@H]2C[C@@H]3[C@H]4CCC5=CC(=O)C=C[C@@]5(C)[C@H]4[C@H](O)C[C@@]3(C)[C@@]2(C(=O)CO)O1	inactive	
COc1ccc(NC(=O)CCOc2ccccc2)cc1	3.55 µM (active)	
Cc1ccccc1C(=O)NN(C)c1nc2ccccc2nc1C(F)(F)F	inactive	
Cc1c(Br)c([N+](=O)[O-])nn1CC(=O)NCc1ccccn1	inactive	

From PubChem BioAssay AID1851 (National Center for Advancing Translational Sciences (NCATS), 2009)
